# FLuc modulator = inhibits or activates purified firefly luciferase, miR-21 counter-screen. 360,000 compounds, 6.9% hits. Potency, µM (highest dose often 57.5 µM), without a hit: at the highest dose activity change, negative = inhibition, usual class: inhibitors. P08659. purified FLuc, Km substrates, luminescence inhibition;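 note: plate controls were vehicle for no effect and reference inhibitor for full effect; nearly all actives have a fitted effect of over 55% in size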
# Target sequence (P08659 whole entry, looked up): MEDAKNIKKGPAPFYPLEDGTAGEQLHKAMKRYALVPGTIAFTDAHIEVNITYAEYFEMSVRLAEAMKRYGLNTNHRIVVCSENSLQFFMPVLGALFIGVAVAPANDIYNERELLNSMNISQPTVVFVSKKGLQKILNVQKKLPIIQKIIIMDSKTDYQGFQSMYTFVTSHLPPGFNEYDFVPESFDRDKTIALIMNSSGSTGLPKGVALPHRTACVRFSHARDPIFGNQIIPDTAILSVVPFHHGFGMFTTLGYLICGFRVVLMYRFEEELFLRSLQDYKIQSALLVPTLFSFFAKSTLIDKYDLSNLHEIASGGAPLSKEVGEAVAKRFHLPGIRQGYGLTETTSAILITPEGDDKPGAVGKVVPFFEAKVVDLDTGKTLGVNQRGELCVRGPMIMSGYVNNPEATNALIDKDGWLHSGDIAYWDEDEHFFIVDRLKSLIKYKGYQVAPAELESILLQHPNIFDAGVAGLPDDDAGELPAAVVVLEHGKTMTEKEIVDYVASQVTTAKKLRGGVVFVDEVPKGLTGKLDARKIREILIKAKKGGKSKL
#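 Biochemical qHTS of compounds, final roughly 60 µM downward over six points, against 10 nM purified firefly luciferase using Km concentrations of substrates (10 uM D-luciferin, 10 uM ATP) in Tris acetate pH 7.5 buffer; luminescence output.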
# Rab9 promoter act = activates the Rab9 promoter | Huh7 Rab9 promoter-luciferase reporter, luminescence, 24 h | Potency, µM (series often up to 9.22 µM), without a hit: at the top dose activation, negative = inhibition, usual class: activators | 320,000 compounds, 2.8% hits; note: % of control where 0% means no effect; nearly all actives have a fitted effect of over 60% in size
#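 Huh7 reporter line, Rab9 promoter upstream of luciferase. Compound exposure 24 h at 37 °C in reduced-serum medium with 10% FBS. Read-out: luminescence.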
# ELG1 genotox = inducers of genotoxicity in HEK293T ELG1-luciferase cells; HEK293T ELG1-luciferase reporter, luminescence, 16 h; 330,000 compounds, 1.3% hits; AID 504466; Potency, µM (series often up to 46 µM), for inactives: at the top dose activity change, positive = activation, hits mostly activators; note: % of control where 0% means no effect; nearly all actives have a fitted effect of over 60% in size
#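 Luminescence read-out: rising ELG1-luciferase signal, reflecting elevated ELG1 protein under genetic stress, flags genotoxic compounds. Cells were treated for 16 hr at 37 °C before ONE-Glo detection.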
# SMN2 splice up = enhancers of SMN2 splice variant expression; Potency, µM (series often up to 46.1 µM), for inactives: at the top dose activity change, positive = activation, usual class: activators; HEK293 SMN2-luciferase splicing reporter, luminescence, 30-36 h; 210,000 compounds, 2.8% hits; AID 1458; note: % of control where 0% means no effect; nearly all actives have a fitted effect of over 55% in size
#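 HEK293 cells carry an SMN2 […]–luciferase reporter in which exon 7 inclusion puts luciferase in frame. Cells were plated 10-12 h before compound addition, then incubated 30-36 h at 37C. ONE-Glo luminescence was read; sodium butyrate at 4.5 mM final served as control.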
# NPC1 prom act = activators of NPC1 promoter; Potency, µM (series often up to 9.22 µM), without a hit: at the top dose activation, hits mostly activators; 320,000 compounds, 2.4% hits; AID 485313; Huh7 NPC1 promoter luciferase reporter, 24 h; note: % of control where 0% means no effect; nearly all actives have a fitted effect of over 60% in size
#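 Stable NPC1-promoter luciferase Huh7 line; cpd (DMSO) 24 h, 37 °C, 5% CO2; Amplite luciferase reagent 10 min RT; luminescence readout. qHTS format.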
# The depositor's hits bear a star; ? = inconclusive; . = not tested or not shown; [ ] = dose if it differs, or a comment. The list is not random: actives were taken first. Their share in the collection is about 7.4%. Calls come from the whole dose curve; as a rule, active = well fitted curve in the direction sought with a large enough effect; inconclusive = small, poorly fitted or top-dose-only effect, or another doubt; inactive = no such curve, though single readings can be large; an effect the other way counts as inactive or inconclusive. Potency is the fitted concentration of half-maximal effect.
SMILES,FLuc modulator,Rab9 promoter act,ELG1 genotox,SMN2 splice up,NPC1 prom act
CS(=O)(=O)Oc1ccc2c(c1)O/C(=C\c1cccc([N+](=O)[O-])c1)C2=O,-3%,-1%,-1%,.,3%
COc1ccc(-c2noc(N(c3cccc(Cl)c3)c3nc(-c4ccc(OC)c(OC)c4)no3)n2)cc1OC,-2%,.,.,-15%,.
Cc1cc(NC(=O)C2CC2)ncc1NC(=O)c1ccccn1,?,2.5µM*,?,?,?
CCCCNC(=O)c1ccc(NC(=O)C2CCCO2)cc1 (stereo not drawn),-5%,-5%,-4%,11%,-3%
Cc1ccc(C(=O)N2CCN(c3ccc(NC(=S)NC(=O)c4cccs4)cc3)CC2)cc1,1%,-23%,-10%,.,-12%
COc1cccc(N2CCN(C(=O)c3ccc(Cn4c(=O)[nH]c5cc(OC)c(OC)cc5c4=O)cc3)CC2)c1,-3%,.,.,-7%,.
CCOc1ccc(Br)cc1C(=O)N/N=C/c1c[nH]c2ccccc12,2%,-4%,-1%,.,1%
N#C/C(=C(/O)CSc1ccccn1)c1nc2ccccc2s1,21µM*,-6%,6%,77%,0%
CN(C)c1ccc(/C=C2\C(=N)N3N=C(CC(=O)N4CCCCC4)SC3=NC2=O)cc1,13µM*,3%,6%,.,3%
O=C(NCCc1ccc(Cl)cc1)c1ccc(CSCc2ccccc2Cl)o1,-18%,.,.,.,.
COc1ccccc1N1CCN(C(=O)/C=C/c2ccc3c(c2)OCO3)CC1,-9%,1%,-6%,-10%,-3%
COc1ccccc1OCC(=O)Nc1cccc(-c2nnc(-c3ccco3)o2)c1,12µM*,15%,-7%,18µM*,29%
O=C(Nn1c(O)c(C=C2N=c3ccccc3=N2)sc1=S)c1ccccc1Cl,15µM*,-1%,-1%,-3%,-1%
O=C(Nc1ccc(N2CCOCC2)cc1)c1cc2c(s1)CCCC2,?,2%,11%,-12%,10%
Nc1nonc1-c1noc(N2CCCCC2)n1,19µM*,?,?,14%,-2%
Cc1ccc2nc(/C(C#N)=C/c3ccc(-c4ccccc4C(=O)O)o3)[nH]c2c1,4.3µM*,0%,0%,.,-3%
Cc1cc(C)c2c(n1)SCC(=O)N2CC(=O)Nc1cccc(C)c1C,8%,.,.,12%,.
CC(C)(C)C(=O)OCc1nc(-c2ccc(C(F)(F)F)cc2)cs1,15µM*,0%,4%,.,-4%
Cc1ccc(-n2ncc3c(SCC(=O)NNC(=O)C(C)C)ncnc32)cc1,7.6µM*,13%[1.84 µM],8%,.,24%
COc1ccc(-n2nc3cc(C)c(NC(=O)c4cccnc4)cc3n2)cc1,1.1µM*,?,?,28%,?
O=C(COc1ccccc1)Nc1ccc(Cl)cn1,19µM*,?,?,.,25%
Cc1ccc(NC(=O)c2ccc(Cl)cc2Cl)cc1O,8.5µM*,?,?,.,?
O=C1NC(c2ccccc2)=N/C1=C/c1ccco1,2.1µM*,3.2µM*,?,13µM*,3.5µM*
O=C(O)c1ccc(NC(=O)c2ccc3c(c2)C(=O)N(c2ccccc2)C3=O)cc1,15µM*,0%,3%,.,-2%
Cc1c(Cl)cccc1NC(=O)c1cc(-c2ccccc2O)n[nH]1,21µM*,?,?,0%,?
SMILES,FLuc modulator,Rab9 promoter act,ELG1 genotox,SMN2 splice up,NPC1 prom act
Oc1c(CNc2ccccc2)cc(COCc2ccccc2)c2cccnc12,0%,-15%,-1%,.,-14%
Cc1ccccc1Cn1c2ccccc2c2cnn(CC(=O)NCCCc3ccccc3)c(=O)c21,0%,.,.,5%,.
O=C(O)c1cc(-n2c(/C=C\c3ccc(F)cc3)nc3ccccc3c2=O)ccc1Cl,24µM*,.,.,.,.
CCOC(=O)N1CCc2c(sc3c2c(=O)n(-c2ccc(Cl)cc2)c(=O)n3CC(C)C)C1,0%,.,.,-11%,.
Cc1ccc2[nH]c(=O)c(CN(C)C(=O)c3cccs3)cc2c1,-7%,-1%,7%,-9%,9%
C=CCC1(O)CCOc2ccccc21 (stereo not drawn),.,.,.,-3%,.
Cc1sc2c(c1C)c(=O)n(-c1ccc(Cl)cc1)c(=O)n2CC(=O)c1ccccc1,6%,.,.,0%,.
CC(=O)c1ccc(NC(=O)Cn2cnc3nc4c(cc3c2=O)CC(C)CC4)cc1 (stereo not drawn),-18%,.,.,.,.

# From PubChem
